This is an account of results in ChEMBL document CHEMBL3988442, “University of Dundee, Small-Polar-MMV Screening Library” (2021).

Each structure is given as a SMILES string.

The assay concerns the target T1, Aspartate--tRNA(Asp/Asn) ligase (Mycobacterium tuberculosis (strain ATCC 25618 / H37Rv)) (UniProt P9WFW3).
T1 sequence (whole entry): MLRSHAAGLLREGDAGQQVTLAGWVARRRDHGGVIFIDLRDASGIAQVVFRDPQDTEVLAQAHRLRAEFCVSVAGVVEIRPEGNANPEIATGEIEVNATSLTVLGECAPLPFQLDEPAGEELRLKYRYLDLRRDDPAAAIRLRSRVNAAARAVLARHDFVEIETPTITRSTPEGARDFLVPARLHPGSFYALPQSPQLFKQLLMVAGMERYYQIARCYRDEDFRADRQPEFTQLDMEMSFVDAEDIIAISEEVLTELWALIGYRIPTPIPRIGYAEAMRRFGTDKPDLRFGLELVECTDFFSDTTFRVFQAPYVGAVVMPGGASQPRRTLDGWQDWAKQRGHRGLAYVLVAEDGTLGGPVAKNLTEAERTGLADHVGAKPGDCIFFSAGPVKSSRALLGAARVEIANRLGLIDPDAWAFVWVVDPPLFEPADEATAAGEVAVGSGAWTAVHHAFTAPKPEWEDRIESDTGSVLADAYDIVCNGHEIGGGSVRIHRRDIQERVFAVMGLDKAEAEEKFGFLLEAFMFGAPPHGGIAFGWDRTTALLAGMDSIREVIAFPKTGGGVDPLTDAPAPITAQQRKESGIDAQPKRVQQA
Nature of the assay: Assay for Asp RNA synthetase-1 from Mycobacterium tuberculosis. To be noted: 30 µM. The format is functional. Further details: scale not given: in the data most compounds retested in dose-response had high values.
In the case of `Cc1csc(C2CCCCN2C(=O)CN(C)C2CC2)n1` (stereo not given), the Percent Effect was -4.06%. For the compound `CCCn1ccc(C(=O)N2CCOC(c3nc(-c4cccs4)no3)C2)n1` (stereo not given), the Percent Effect is 0.28%. In the case of `O=C(CCc1cscn1)N1CCCC(c2ccn[nH]2)C1` (stereo not given), the Percent Effect is -1.82%. Consider `CC(C(=O)N1CCCN(c2ncccc2C#N)CC1)n1ccnc1` (stereo not given), for which the Percent Effect is -0.45%. As for `CNC(=O)CCNC(=O)c1cccc(Cn2nc(C)cc2C)c1`, the Percent Effect is -3.31%. In the case of `Cc1c(F)cccc1CN1CCn2nc(CNC(=O)N(C)C)cc2C1`, the Percent Effect was 0.386%. In the case of `CC(=O)N(Cc1ncc(C)o1)C1CCN(CCNC2CCCCC2)C1` (stereo not given), the Percent Effect stood at 1.34%.

`CNC(=O)Nc1cc(-c2ccccc2C)nn1CCO`: the Percent Effect is 10.9%. For `COc1nn(C)c2c1CCCN(C(=O)c1ccccc1)C2` the value was -0.268%.

Regarding `Cc1cccnc1NC(=O)CSc1ccc2c(c1)OCCO2`, the Percent Effect was 0.668%.

With `COc1ccccc1OCc1cc(C(=O)N2CCN[C@H](C)C2)n[nH]1`, the Percent Effect stood at 0.167%. For `O=C(NCCNc1ncccn1)Nc1cc(C(F)(F)F)c[nH]c1=O` the value was -1.25%; for `Fc1ccc(CN2CCO[C@H]3[C@H](OCCN4CCCC4)CC[C@@H]32)cc1`, 2.94%; for `CC1CN(C(=O)CN(Cc2ccco2)C2CC2)CCO1` (stereo not given), 3.17%.

On to `CC(=O)Nc1nc(C2CCN(C(=O)c3cccnc3)CC2)cs1`, for which the Percent Effect is -8.57%.

Turning to `O=C(CSC1CCc2ccccc2NC1=O)NCCO` (stereo not given), the Percent Effect was 0.805%. Turning to `Cc1ccc(NC2CCN(C(=O)c3cccc(F)c3F)CC2)nn1`, the Percent Effect is -4.5%. For `Cn1cc(C(=O)NCc2cn3c(n2)CN(Cc2ccccn2)CC3)cn1` the value was 6.41%; for `c1coc(CN2Cc3nccn3CC(Cn3cncn3)C2)c1` (stereo not given), -0.866%; for `CN(C)C(=O)Cc1ccc(NC(=O)NC2CCCCC2)cc1`, -1.13%.

Regarding `CCNC(=O)[C@@H]1C[C@@H](NC(=O)Cc2ccccn2)CN1CCCSC`, the Percent Effect was -0.228%.

On to `CN(Cc1nnc2n1CCC2)C(=O)Cc1ccc2c(c1)OCCO2`, for which the Percent Effect was 4.23%. Take `COc1ccccc1[C@@H]1CN(Cc2cc(C(C)(C)C)[nH]n2)C[C@H]1C(=O)O`: the Percent Effect is 1.28%. Regarding `COC(=O)C(C)(C)NC(=O)C1CC(=O)N(C2CCCC2)C1` (stereo not given), the Percent Effect amounted to 0.137%.

In the case of `Cc1cnn(CC2CCCN2C(=O)c2cccc(CC#N)c2)c1` (stereo not given), the Percent Effect was -1.43%. Turning to `CN(C)CC1CN(Cc2ccc3c(c2)OCO3)Cc2nccn2C1` (stereo not given), the Percent Effect was 9.35%. The same measure for `O=C(NS(=O)(=O)c1ccc2c(c1)OCCO2)c1ccc(Br)cc1F`: 1.56%; for `Cc1nc(C)n(C2CCCN(C(=O)c3csnn3)C2)n1` (stereo not given): 9.97%; for `Cc1ccc2c(c1)c(CNC(=O)C1CCN(C(C)C)CC1)nn2C`: -0.814%.

As to `Cc1nn(C)c2c(NCc3ccccc3F)nc(C3CC3)nc12`, the Percent Effect is 12.5%.

In the case of `COC(=O)c1ccc(C(=O)NS(=O)(=O)c2cncc(Br)c2)cc1`, the Percent Effect was -0.323%.

For the compound `Cc1nn(C)c(N(C)C)c1CNCc1cccc(CN(C)C(C)C)c1`, the Percent Effect came to 2.27%. Consider `Cc1ccoc1C(=O)N1C[C@@H]2[C@@H](C1)OCC(=O)N2Cc1cccnc1`, for which the Percent Effect is 2%. With `CCOC(=O)NC(CNC(=O)c1ncccn1)CC(C)C` (stereo not given), the Percent Effect is 6.25%. `Cc1cnc(NC(=O)N2CCCC2)s1`: the Percent Effect came out at 1.37%.

For `COCCNC(=O)C(C)n1cc(Br)cn1` (stereo not given), the Percent Effect turned out to be 9.87%. On to `CCn1cc(NC(=O)C2CCN(Cc3noc(C(C)C)n3)CC2)cn1`, for which the Percent Effect was found to be 1.21%. For `Cc1cc(NC(=O)NCCc2ccsc2)n(C)n1` the value was -9.16%; for `O=C(c1ccncc1)N1CCCn2c(CN3CCCCC3)nnc2C1`, -3.93%; for `Cc1nnc(CN2CCN(CCOc3ccccc3C#N)CC2)n1C`, 3.6%.
